system: RARb homodimer (NR concentration 270 nM); test: PBM binding z-score (relative to random genomic background probes); higher = stronger binding; sequences stand for … in GC…GCGATTGACAGCGTAGAATGAAGG
Procedure, shortened: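 Ligand-free nuclear receptor dimers were applied to custom Agilent 4×180K protein-binding microarrays whose double-stranded probes carried direct-repeat seeds, single-nucleotide variants, half-site ablations and random human genomic background sequences in 34-nt variable regions. Incubation lasted 1 h. Binding z-scores were computed against the random background probes from regression-normalized fluorescence.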

Sequence | PBM binding z-score
ACTCGGAGTACAAAGGTCAGAGCTACGCCAGTGA | 4.27
GCTCGCAGGACAAGGTCAGAGCTTTGTCCGTAGA | 2.58
ATCGAAAGGTCGAAGGTGAGTATCCCCACCCGAA | 2.43
GTACCAAGGTGAATAGGTCGTTGAGGAGTAGGCG | 1.97
CCTACTGGGCCAAAAAGGTCATTGGTGCCGATAA | 4.58
ACTATTAGTTGAGACGAGGGGAACCGATAGGTTG | -0.242
TCAGACAGGTGAAGGTAACTTAGGTACGCAGTCG | 0.872
GCCAGCAGGCCATTTGGGTCACTCAATGACGGGC | 1.78
GCTATTAGTTGAAAGGGCAACTGAATGATTCTCG | 1.9
TAGCCTAGGTCAAATCGGGCCAGTATACGCTATA | 2.7
CAAACTAGGTCATCGGAAGGTCAAAGTCCGCATG | 5.46
GGAACTAGGGCATTCGAGTTGATAGCATGGCGAT | 0.555
TCTTGAAGATCAACAGGAGGTTAAGAAAGATCGA | 0.572
ACAGACAGGTGAGTGAAGGTATCTCAGCTGGACG | -0.269
CAAACTAGGTCAAGCTCAAAGTCGGTTTGTGCCA | 3.34
AATACAGGGTCATCGTAGCCCAGAGTACGCACAG | 3.25
CCTGCTAGGTCATGGTAAGCTAATCTACAGTATG | 2.79
GCTAGCAGGCCATTTGGGTCACTCAGTGACGGGC | 1.63
TCAGACAGGTGAAGATAACTCAGGTACGCAGTCG | 0.661
CCAGACAGGTGAGAAGGTAACTTAGCCTCGATTA | 0.632
TAGCCTAGGTCATGCGGTCCAGTATAGTGTCGGC | 3.08
ACTAGTTGGTCAGCGGAGGTCACACACAATTCGG | 4.09

Source: the supplement of paper PMC6555819
